# According to PubChem BioAssay:
# Where “and” joins values, the source holds several entries; their conditions need not be identical. Identical values can stand only once. Results filed as inconclusive are left out. More than one record can exist for a structure, and the calls need not agree. Calls of active or inactive are those of the source.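 The calls were made as follows, unless noted: active = normalized viability below 100% at a tested concentration; inactive = the rest.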
# Key:
# [1] = Wnt pathway potentiators raising nuclear beta-catenin – imaging, WNT3A-conditioned medium, mouse C2C12, NPC library, primary screen (AID 1117326; in the data active = nuclear beta-catenin stimulation mostly above about 4.2%, no sharp cut-off; inactive = mostly below about 10%); details: stronger effect = higher value
# [2] = stimulators of insulin release from INS-1E, primary screen, cell-based, 5 mM glucose, NPC library (AID 1117329;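 active = compound raises insulin release from rat beta cells at 5 mM glucose, no numeric limit stated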); details: rat INS-1E insulin secretion, at 10 µM, stronger effect = higher value
# [3] = growth inhibition of GSK3B-pretreated HCT116 cells – cell-based, CellTiter-Glo, 0.2 to 20 µM (AID 1117336;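 active = compounds lowering colon cancer cell viability after pretreatment blocking the GSK3B kinase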); details: HCT116 viability after GSK3B inhibitor, at 20 µM, stronger effect = higher value
# [4] = inhibition of endothelial tube formation, primary screen, imaging, VEGF stimulated, CD31 staining, tube area, NPC library (AID 1117340;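 active = compound that reduces growth-factor-driven endothelial tube area in a mixed cell culture, no cutoff stated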); details: VEGF-stimulated ADSC/ECFC co-culture, at 10 µM, stronger effect = higher value
# [5] = GLP1 release stimulators, primary, NCI-H716, NPC library (AID 1117341;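 active = compound raises GLP1 secretion from the human gut endocrine cells, with no numeric limit stated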); details: NCI-H716 cells, at 10 µM, stronger effect = higher value
# [6] = HCT116 colon cancer cell growth inhibition, primary screen, CellTiter-Glo luminescence, NPC library (AID 1117342;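 active = compounds that lower survival of HCT116 colon cancer cells in the luminescence readout, no numeric limit stated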); details: at 20 µM (top of the series)
# [7] = reduced SW480 viability measured with CellTiter-Glo, NPC library, primary (AID 1117343;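 active = compounds that lower viability of the colon cancer cells in the luminescence readout, with no numeric limit stated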); details: CellTiter-Glo luminescence; at 20 µM (top of the series) unless noted
# [8] = NPC library primary testing for decreased DLD-1 cell viability via CellTiter-Glo (AID 1117346;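 active = compounds that lower survival of DLD-1 colon cancer cells in the luminescence readout, no cutoff given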); details: DLD-1 viability, CellTiter-Glo luminescence; at 20 µM (top of the series)
# [9] = tested on: Aerobactin synthetase IucA (Klebsiella pneumoniae); assay: inhibition of K. pneumoniae IucA enzyme – biochemical, Tocris library, absorbance (AID 1345561; call rule not given here;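 also: 100% = enzyme without compound and 0% = no enzyme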); details: purified IucA enzyme assay, absorbance (OD) read-out; stronger effect = lower value;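 tested at 8 µM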
# [10] = viability loss with induced miR-34 in A549 – imaging, A549 dox-inducible miR-34, nuclei and caspase counts, primary screen (AID 1347080;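 active = compounds whose cell count with miR-34 switched on is under 0.7 times the count with it off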); details: A549 miR-34 inducible, Hoechst nuclei count, 48 h
# [11] = galactose survival enhancers in mitochondrial complex I cybrids – cell-based, galactose medium, ATP luminescence, primary screen (AID 1645843;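 active = z-score of at least 1.8 in each of two replicates, scored against plate mean and spread of sample wells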;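 also: positive z means more ATP and so rescue of galactose-driven cybrid death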); details: complex I mutant cybrid cells, 72 h, stronger effect = higher value
# [12] = P. berghei load reduction in hepatocytes – cell-based, HepG2, luciferase luminescence, HepG2 viability, primary screen (AID 624349; in the data active = parasite load remaining mostly below about 12%, no sharp cut-off; inactive = mostly above about 10%;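 also: 100% = mean of DMSO negative control wells on the same plate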); details: P. berghei liver stage in HepG2, luciferase luminescence, concentration not given here; parasite load remaining: stronger effect = lower value; viability: measured here: HepG2 viability without parasites
# [13] = viability loss in pontine glioma line – cell-based, SU-DIPG-XVII, MIPE5.0, CellTiter-Glo, qHTS, dose response (AID 1347060; cut-off not given, nearly all actives have AC50 up to about 26 µM;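 also: cells exposed to compound for 48 hours before viability readout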); details: CellTiter-Glo ATP luminescence
# [14] = viability loss in pontine glioma line – cell-based, SU-DIPG-XIII, MIPE4.0, CellTiter-Glo, qHTS, dose response (AID 1347061; cut-off not given, nearly all actives have AC50 up to about 37 µM;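 also: cells exposed to compound for 48 hours before readout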); details: CellTiter-Glo ATP luminescence
# [15] = viability loss in pontine glioma line – cell-based, JHH-DIPG-1, MIPE4.0, CellTiter-Glo, qHTS, dose response (AID 1347062; cut-off not given, nearly all actives have AC50 up to about 27 µM;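 also: cells exposed to compound for two days before readout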); details: JHH-DIPG-1 viability, CellTiter-Glo ATP luminescence
# [16] = MELAS cybrid and Rieske KO viability enhancers – cell-based, MELAS cybrids, Rieske KO mouse fibroblasts, CellTiter-Glo, primary screen (AID 1508586;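 active = mean z-score across replicates of 1.96 or higher in either the MELAS or the Rieske mutant cell line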;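 also: z relative to plate mean and SD of compound and empty wells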); details: low glucose
# [17] = drug combination growth inhibition, ovarian cancer – cell-based, oncology-focused library, rucaparib conditional, profiling panel (AID 1508598); details: patient-derived ovarian cancer cells, CellTiter-Glo viability, 144 h, stronger effect = lower value
# [18] = stronger effect = lower value, cell number ratio, induced over uninduced
# [19] = measured here: relative caspase fold change +Dox/-Dox
# [20] = measured here: total cells with miR-34 induction, stronger effect = lower value
# [21] = measured here: total cells without miR-34 induction
compound,measurement,setting,value
CN1CC(=O)N/C1=N/C(=O)Nc1cccc(Cl)c1,nuclear beta-catenin stimulation,[1]; at 10 µM,0.5% (inactive)
same,nuclear beta-catenin stimulation,"[1]; stimulation, at 2 µM",-0.6%
same,insulin secretion stimulation,[2],-2.5% (inactive)
same,viability decrease,[3],-6.65% (inactive)
same,tube area decrease,[4],-5.1% (inactive)
same,GLP1 secretion stimulation,[5],4.2% (inactive)
same,inhibition of viability,[6],-16.7% (inactive)
same,viability decrease (inhibition),[7],45.2% (inactive)
same,viability decrease (inhibition),[8],3.8% (inactive)
same,remaining activity,[9],109% (inactive)
same,fold change,[10]; [18],0.899 (inactive)
same,fold change,[10]; [19],1.49
same,cell count,[10]; [20],8750
same,cell count,[10]; [21],9740
same,z-score,[11],0.46 (inactive)
CC1(C)Oc2ccc(C#N)cc2[C@@H](N2CCCC2=O)[C@@H]1O,nuclear beta-catenin stimulation,[1]; at 10 µM,0.9% (inactive)
same,nuclear beta-catenin stimulation,"[1]; stimulation, at 2 µM",0.1%
same,insulin secretion stimulation,[2],0.4% (inactive)
same,viability decrease,[3],-2.5% (inactive)
same,tube area decrease,[4],-8.1% (inactive)
same,GLP1 secretion stimulation,[5],3.2% (inactive)
same,inhibition of viability,[6],17.9% (inactive)
same,viability decrease (inhibition),[7],-2.4% (inactive)
same,viability decrease (inhibition),[8],5.4% (inactive)
same,remaining activity,[9],118% (inactive)
same,fold change,[10]; [18],0.905 (inactive)
same,fold change,[10]; [19],1.17
same,cell count,[10]; [20],9250
same,cell count,[10]; [21],10200
same,z-score,[11],0.27 (inactive)
C[N+](C)(C)CC[N+]1(C)Cc2c(Cl)c(Cl)c(Cl)c(Cl)c2C1,nuclear beta-catenin stimulation,[1]; at 10 µM,4.4% (inactive)
same,nuclear beta-catenin stimulation,"[1]; stimulation, at 2 µM",2.6%
same,insulin secretion stimulation,[2],-0.5% (inactive)
same,viability decrease,[3],-1% (inactive)
same,tube area decrease,[4],7.3% (inactive)
same,GLP1 secretion stimulation,[5],2.6% (inactive)
same,inhibition of viability,[6],-4.53% (inactive)
same,viability decrease (inhibition),[7],2.9% (inactive)
same,viability decrease (inhibition),[8],-10.2% (inactive)
same,remaining activity,[9],115% (inactive)
same,fold change,[10]; [18],0.88 (inactive)
same,fold change,[10]; [19],1.79
same,cell count,[10]; [20],9090
same,cell count,[10]; [21],10300
same,z-score,[11],0.045 (inactive)
CS(=O)(=O)CCNCc1ccc(-c2ccc3ncnc(Nc4ccc(OCc5cccc(F)c5)c(Cl)c4)c3c2)o1,parasite load remaining,[12],44.4% (inactive)
same,viability,[12],101%
same,nuclear beta-catenin stimulation,[1]; at 10 µM,31.2% (inactive)
same,nuclear beta-catenin stimulation,"[1]; stimulation, at 2 µM",-0.2%
same,insulin secretion stimulation,[2],1.35% (inactive)
same,viability decrease,[3],106% (active)
same,tube area decrease,[4],110% (active)
same,GLP1 secretion stimulation,[5],2.8% (inactive)
same,inhibition of viability,[6],107% (active)
same,viability decrease (inhibition),[7],129% (active)
same,viability decrease (inhibition),[8],100% (active)
same,AC50,[13],18.6 µM (active)
same,AC50,[14],14.8 µM (active)
same,AC50,[15],18.7 µM (active)
same,fold change,[10]; [18],0.964 (inactive) and 0.914 (inactive)
same,fold change,[10]; [19],1.01 and 1.28
same,cell count,[10]; [20],3040 and 7890
same,cell count,[10]; [21],3150 and 8630
same,z-score,"[16]; MELAS cybrid survival, CellTiter-Glo 48 h, stronger effect = higher value",2.46 (active) and -0.221 (inactive)
same,z-score,"[16]; Rieske KO mouse fibroblast survival, CellTiter-Glo 72 h",0.803 and 1.5
same,viability,"[17]; at 0.000305 µM, OCI-C5x cells, with rucaparib 10 µM, 100% = cells with rucaparib alone",113% (inactive) and 103% (inactive)
same,viability,"[17]; at 0.000305 µM, OCI-C5x cells, without rucaparib",123% (inactive) and 111% (inactive)
same,viability,"[17]; at 0.000305 µM, OCI-P5x cells, with rucaparib 20 µM, 100% = cells with rucaparib alone",95.1% (active) and 93.3% (active)
same,viability,"[17]; at 0.000305 µM, OCI-P5x cells, without rucaparib",102% (inactive) and 98.6% (active)
same,viability,"[17]; at 0.00122 µM, OCI-C5x cells, with rucaparib 10 µM, 100% = cells with rucaparib alone",107% (inactive) and 123% (inactive)
same,viability,"[17]; at 0.00122 µM, OCI-C5x cells, without rucaparib",123% (inactive) and 115% (inactive)
same,viability,"[17]; at 0.00122 µM, OCI-P5x cells, with rucaparib 20 µM, 100% = cells with rucaparib alone",96.9% (active) and 99.7% (active)
same,viability,"[17]; at 0.00122 µM, OCI-P5x cells, without rucaparib",104% (inactive) and 107% (inactive)
same,viability,"[17]; at 0.00488 µM, OCI-C5x cells, with rucaparib 10 µM, 100% = cells with rucaparib alone",111% (inactive) and 106% (inactive)
same,viability,"[17]; at 0.00488 µM, OCI-C5x cells, without rucaparib",131% (inactive) and 122% (inactive)
